{
  "source": "PubChem BioAssay AID977608",
  "origin": "cited, not measured here",
  "test": "literature IC50 values for PDB complexes, PDB-derived complexes (AID 977608)",
  "conditions": "PDB protein-ligand complexes",
  "note": "Hit rate of the full screen: of about 4,300 compounds, about 4,300 (100%) were called active. No cut-off is given here; in the data, nearly all actives have IC50 up to about 1400 µM. So high a share suggests a set chosen from earlier hits. Some of the results follow. Where a SMILES comes first, the peptide text is derived from it. Square brackets hold non-standard residues; d marks the D form. Peptide text beside a SMILES is read from it. [ ]: non-standard residue; d: D form. Orn(CH(NH2)2) = NC(N)NCCC[C@H](N)C(=O)O",
  "data": [
    {"compound": "CC[C@H](C)[C@H](NC(=O)[C@@H](NC(=O)[C@@H](NC(=O)[C@H](CCCNC(N)N)NC(=O)[C@H](CCCCN)NC(=O)[C@H](CO)NC(=O)[C@H](CCCNC(N)N)NC(=O)CNC(=O)[C@@H](NC(=O)[C@H](CCC(N)=O)NC(=O)CNC(=O)[C@H](CC(C)C)NC(=O)[C@H](CCCCN)NC(=O)[C@@H]1CCCN1C(=O)[C@@H]1CCCN1C(=O)[C@H](CCCNC(N)N)NC(=O)[C@@H](N)CCCCN)[C@@H](C)CC)C(C)C)C(C)C)C(=O)O", "note": "(H-K[Orn(CH(NH2)2)]PPKLGQIG[Orn(CH(NH2)2)]SK[Orn(CH(NH2)2)]VVI-OH)", "values": [
      {"measurement": "IC50", "setting": "protein: Calcium/calmodulin dependent protein kinase II, PDB entry 3kl8", "result": "120 nM (active)"}
    ]},
    {"compound": "C#CC[C@H](NC(=O)[C@@H](NC(=O)[C@H](CC(C)C)NC(=O)[C@@H](NC(=O)CNC(=O)[C@@H](NC(=O)CNC(=O)[C@H](C)NC(=O)[C@@H](CCC)NC(=O)[C@](C)(N)c1ccccc1)[C@@H](C)CC)[C@@H](C)CC)[C@@H](C)O)C(=O)O", "values": [
      {"measurement": "IC50", "setting": "protein: HLA class I histocompatibility antigen, A-2 alpha chain HLA-A 0201, PDB entry 4wj5", "result": "510 nM (active)"}
    ]},
    {"compound": "CC[C@H](C)[C@H](NC(=O)[C@H](C)NC(=O)[C@H](CC(N)=O)NC(=O)[C@@H]1CCCN1C(=O)[C@@H](N)CC(C)C)C(=O)NCC(=O)N[C@@H](CCCNC(N)N)C(=O)O", "note": "(H-LPNAIG[Orn(CH(NH2)2)]-OH)", "values": [
      {"measurement": "IC50", "setting": "protein: Low-density lipoprotein receptor-related protein 6, PDB entry 3sov", "result": "61000 nM (active)"}
    ]},
    {"compound": "NCCCC[C@H](N)C(=O)N[C@@H](CCCNC(N)N)C(=O)N1CCC[C@H]1C(=O)N1CCC[C@H]1C(=O)N1CCC[C@H]1C(=O)N1CCC[C@H]1C(=O)N1CCC[C@H]1C(=O)N1CCC[C@H]1C(=O)NCC(=O)O", "note": "(H-K[Orn(CH(NH2)2)]PPPPPPG-OH)", "values": [
      {"measurement": "IC50", "setting": "protein: cortactin isoform a, PDB entry 2d1x", "result": "7900 nM (active)"}
    ]},
    {"compound": "CC[C@H](C)[C@H](NC(=O)[C@H](CCCNC(N)N)NC(=O)CNC(=O)[C@@H](NC(=O)[C@@H](NC(=O)[C@@H](NC(=O)[C@@H](NC(=O)[C@H](CO)NC(=O)CNC(=O)CN)C(C)C)C(C)C)[C@@H](C)CC)C(C)C)C(=O)N[C@H](C(=O)N[C@@H](CC(C)C)C(=O)N[C@@H](CO)C(=O)O)[C@@H](C)CC", "note": "(HELM PEPTIDE1{G.G.S.V.V.I.V.G.[NC(N)NCCC[C@H](N[*:1])C(=O)[*:2]].I.I.L.S}$$$$V2.0)", "values": [
      {"measurement": "IC50", "setting": "protein: Genome polyprotein (D1194V mutation), PDB entry 4i32", "result": "58 nM (active)"},
      {"measurement": "IC50", "setting": "protein: Genome polyprotein (R1181K mutation), PDB entry 4i33", "result": "4.7 nM (active)"},
      {"measurement": "IC50", "setting": "protein: Genome polyprotein, PDB entry 4i31", "result": "0.48 nM (active)"}
    ]},
    {"compound": "CC[C@H](C)[C@H](NC(=O)[C@H](CO[P+](O)(O)O)NC(=O)[C@H](C)NC(=O)[C@H](CCC(N)=O)NC(=O)[C@@H](N)CCCNC(N)N)C(=O)N[C@@H](CCC(=O)O)C(=O)N[C@@H](CC(C)C)C(=O)N1CCC[C@H]1C(=O)N[C@@H](CO)C(=O)N[C@@H](CCSC)C(=O)O", "values": [
      {"measurement": "IC50", "setting": "protein: HLA class I histocompatibility antigen, PDB entry 3bh8", "result": "11.2 nM (active)"}
    ]},
    {"compound": "CCCNc1nc(N)c(C(=O)c2ccc(Cl)s2)s1", "values": [
      {"measurement": "IC50", "setting": "protein: Cyclin-dependent kinase 2, PDB entry 3s00", "result": "12000 nM (active)"}
    ]},
    {"compound": "Nc1nc(NC2C=C2)cc(-c2cccc(Cl)c2Cl)n1", "values": [
      {"measurement": "IC50", "setting": "protein: 7,8-dihydro-8-oxoguanine triphosphatase, human MTH1 protein, PDB entry 4n1u", "result": "5 nM (active)"}
    ]},
    {"compound": "CNc1cc(-c2cccc(Cl)c2Cl)nc(N)n1", "values": [
      {"measurement": "IC50", "setting": "protein: 7,8-dihydro-8-oxoguanine triphosphatase, human MTH1 protein, PDB entry 4n1t", "result": "0.8 nM (active)"}
    ]},
    {"compound": "O=C(NO)c1ncc(-c2ccccc2Cl)o1", "values": [
      {"measurement": "IC50", "setting": "protein: METHIONINE AMINOPEPTIDASE, PDB entry 4a6w", "result": "1900 nM (active)"}
    ]},
    {"compound": "Cc1ccc(OC[C@@H](O)CNC2Cc3ccccc3C2)cc1C", "values": [
      {"measurement": "IC50", "setting": "protein: Endochitinase CTS1, PDB entry 4txe", "result": "2400 nM (active)"}
    ]},
    {"compound": "C1=CC1c1[nH]nc2nccc(-c3ccco3)c12", "values": [
      {"measurement": "IC50", "setting": "protein: CHECKPOINT KINASE 2, PDB entry 4bdj", "result": "7200 nM (active)"}
    ]},
    {"compound": "O=C(NCc1ccc(S(=O)(=O)C2CCN(C3CCOCC3)CC2)cc1)n1cc2ccncc2c1", "values": [
      {"measurement": "IC50", "setting": "protein: Nicotinamide phosphoribosyltransferase, PDB entry 4kfp", "result": "10 nM (active)"}
    ]},
    {"compound": "C[C@H](C(=O)O)c1ccc2c(c1)[nH]c1ccc(Cl)cc12", "values": [
      {"measurement": "IC50", "setting": "protein: Fatty-acid amide hydrolase 1, PDB entry 4do3", "result": "79000 nM (active)"}
    ]},
    {"compound": "Nc1nc(Nc2ccc(S(N)(=O)=O)cc2)sc1C(=O)Nc1c(F)cccc1F", "values": [
      {"measurement": "IC50", "setting": "protein: Cyclin-dependent kinase 2, PDB entry 3r9h", "result": "100000 nM (active)"}
    ]},
    {"compound": "Nc1nc(Nc2ccc(S(N)(=O)=O)cc2)sc1C(=O)Nc1cc(F)cc(F)c1", "values": [
      {"measurement": "IC50", "setting": "protein: Cyclin-dependent kinase 2, PDB entry 3r9o", "result": "100000 nM (active)"}
    ]},
    {"compound": "Nc1nc(Nc2ccc(S(N)(=O)=O)cc2)sc1C(=O)Nc1cccc(F)c1", "values": [
      {"measurement": "IC50", "setting": "protein: Cyclin-dependent kinase 2, PDB entry 3r9d", "result": "71000 nM (active)"}
    ]},
    {"compound": "Oc1ccc(Nc2nc(-c3ccc(Cl)cc3)cs2)cc1", "values": [
      {"measurement": "IC50", "setting": "protein: Sphingosine kinase 1, PDB entry 3vzd", "result": "500 nM (active)"}
    ]},
    {"compound": "Cc1nc2ccc(Br)cc2c(-c2ccc(Cl)cc2)c1[C@H](OC(C)(C)C)C(=O)O", "values": [
      {"measurement": "IC50", "setting": "protein: Gag-Pol polyprotein (A128T mutation), PDB entry 4gvm", "result": "780 nM (active)"},
      {"measurement": "IC50", "setting": "protein: Gag-Pol polyprotein, PDB entry 4gw6", "result": "630 nM (active)"}
    ]},
    {"compound": "NC(N)c1ccc(CNC(=O)[C@@H]2CCN2C(=O)[C@H](NCC(=O)O)C2CCCCC2)cc1", "values": [
      {"measurement": "IC50", "setting": "protein: bovine trypsin, PDB entry 1k1p", "result": "11.9 nM (active)"}
    ]},
    {"compound": "CNC(=O)[C@H](Cc1cnc[nH]1)NC(=O)CN(CCCc1ccccc1)CC(=O)O", "values": [
      {"measurement": "IC50", "setting": "protein: human insulin degrading enzyme (ide), PDB entry 4gs8", "result": "100 nM (active)"}
    ]},
    {"compound": "O=c1ccn([C@H]2C[C@H](O)[C@@H](CO[P+](O)(O)N[P+](O)(O)O[P+](O)(O)O)O2)c(=O)[nH]1", "values": [
      {"measurement": "IC50", "setting": "protein: Human dUTPase, PDB entry 3ehw", "result": "15200 nM (active)"}
    ]},
    {"compound": "O=c1ccn([C@@H]2O[C@H](CO[P+](O)(O)O[P+](O)(O)O)[C@@H](O)[C@H]2O)c(=O)[nH]1", "values": [
      {"measurement": "IC50", "setting": "protein: human O-GlcNAc transferase and a thioglycopeptide, PDB entry 4gz3", "result": "1800 nM (active)"}
    ]},
    {"compound": "COc1cc(Nc2ncc(F)c(Nc3ccc4c(n3)N(CO[P+](O)(O)O)C(=O)C(C)(C)O4)n2)cc(OC)c1OC", "values": [
      {"measurement": "IC50", "setting": "protein: Bromodomain-containing protein 4 BRD4-1, PDB entry 4o75", "result": "21000 nM (active)"}
    ]},
    {"compound": "COc1nc2c(Nc3ccccc3C(C)(C)C)c(C(=O)O)cnc2cc1-c1c(C)noc1C", "values": [
      {"measurement": "IC50", "setting": "protein: BROMODOMAIN-CONTAINING PROTEIN 4, PDB entry 4bw3", "result": "500 nM (active)"}
    ]},
    {"compound": "Cc1noc(C)c1-c1ccc2c(Nc3ccccc3C(C)(C)C)c(C(=O)O)cnc2n1", "values": [
      {"measurement": "IC50", "setting": "protein: BROMODOMAIN-CONTAINING PROTEIN 4, PDB entry 4bw2", "result": "6310 nM (active)"}
    ]}
  ]
}
